Test results taken from PubChem BioAssay (NCI).
The panel holds about 79,000 compounds, 15% with a hit somewhere; the sample as a whole holds those more often. The source made the active and inactive calls. No stated cut-off is given here; in the data, active means growth inhibition above about 70%; inactive means the rest.

Tests used:
[1] = NCI Yeast Anticancer Drug Screen. Data for the rad52 strain (AID 147);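 further: 0% = growth of vehicle-treated control cultures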; conditions: S. cerevisiae rad52 mutant growth inhibition, stronger effect = higher value
In short: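 Compounds are applied to a genetically defined yeast strain lacking normal DNA damage repair, and inhibition of growth is expressed relative to cultures given vehicle only.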

[2] = NCI Yeast Anticancer Drug Screen. Data for the wt1 strain (AID 149);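 further: 0% = growth of vehicle-treated wt1 cultures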; conditions: S. cerevisiae wt1 strain (SPY 50644) growth inhibition, stronger effect = higher value
In short: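 wt1 strain grown with compound or vehicle; inhibition taken from the growth difference.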

[3] = NCI Yeast Anticancer Drug Screen. Data for the rad50EPP+ strain (AID 151);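 further: 0% = growth of vehicle-treated control cultures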; conditions: S. cerevisiae rad50 mutant strain, stronger effect = higher value
In short: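 Compounds were applied to the rad50EPP+ yeast strain, which bears a defined DNA repair alteration, and growth inhibition was determined relative to vehicle-treated cultures.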

[4] = NCI Yeast Anticancer Drug Screen. Data for the mgt1 strain (AID 153); conditions: S. cerevisiae mgt1 mutant growth inhibition, stronger effect = higher value
In short: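 Strain: mgt1 yeast, one of a set carrying defined DNA damage repair or cell cycle control alterations. Compound-treated growth compared with vehicle.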

[5] = NCI Yeast Anticancer Drug Screen. Data for the rad50 strain (AID 155);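 further: 0% = growth of vehicle-only cultures of the same strain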; conditions: S. cerevisiae rad50 strain growth inhibition, stronger effect = higher value
In short: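 DNA repair mutant yeast, compound exposure, growth read-out; inhibition is taken relative to vehicle.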

[6] = NCI Yeast Anticancer Drug Screen. Data for the mec2-1 strain (AID 157); conditions: S. cerevisiae mec2-1 strain, stronger effect = higher value
In short: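 Strain: mec2-1 (DNA repair/cell cycle alteration). Compound exposure, then growth measured; inhibition expressed relative to vehicle.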

[7] = NCI Yeast Anticancer Drug Screen. Data for the rad14 strain (AID 159);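 further: 0% = growth of vehicle-treated control cultures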; conditions: S. cerevisiae rad14 strain growth inhibition, stronger effect = higher value
In short: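 DNA repair-defective yeast, compound-exposed; % growth inhibition derived by comparison with vehicle-treated controls.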

[8] = NCI Yeast Anticancer Drug Screen. Data for the sgs1 mgt1 strain (AID 161);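 further: 0% = growth of cultures given vehicle only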; conditions: S. cerevisiae sgs1 mgt1 strain, stronger effect = higher value
In short: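 Mutant yeast exposed to compound; growth scored against vehicle-only wells.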

[9] = NCI Yeast Anticancer Drug Screen. Data for the CLN2oe strain (AID 163);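 further: 0% = growth of vehicle-only control cultures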; conditions: S. cerevisiae CLN2oe strain, stronger effect = higher value
In short: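 Growth of a genetically modified yeast strain is measured after compound exposure and compared with cultures given vehicle alone.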

[10] = NCI Yeast Anticancer Drug Screen. Data for the cln2 rad14 strain (AID 165);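 further: 0% = growth equal to vehicle treated cultures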; conditions: S. cerevisiae cln2 rad14 strain, stronger effect = higher value
In short: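 Compounds are applied to the cln2 rad14 yeast strain, and growth is then compared with that of vehicle-treated cultures to give inhibition.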

[11] = NCI Yeast Anticancer Drug Screen. Data for the bub3 strain (AID 167); conditions: S. cerevisiae bub3 mutant strain, stronger effect = higher value
In short: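 In this screen, a yeast mutant lacking normal mitotic checkpoint function is challenged with compound. Relative growth versus vehicle gives the inhibition value.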

[12] = NCI Yeast Anticancer Drug Screen. Data for the wt2 strain (AID 169);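 further: 0% = growth of vehicle-treated yeast cultures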; conditions: S. cerevisiae wt2 strain growth inhibition, stronger effect = higher value
In short: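 This strain belongs to a panel of yeast strains with defined genetic alterations in DNA damage repair or cell cycle control. Compounds are applied, and growth inhibition is measured against vehicle-treated cultures.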

[13] = NCI Yeast Anticancer Drug Screen. Data for the mlh1 strain (AID 171);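 further: 0% = growth of vehicle-treated control cultures of the same strain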; conditions: S. cerevisiae mlh1 strain growth inhibition, stronger effect = higher value
In short: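 Growth of the mutant yeast strain after compound exposure, expressed as inhibition relative to vehicle-only controls.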

[14] = NCI Yeast Anticancer Drug Screen. Data for the sgs1 strain (AID 173);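 further: 0% = growth of vehicle-only control cultures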; conditions: S. cerevisiae sgs1 mutant, stronger effect = higher value
In short: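 Growth of a yeast strain bearing a defined genetic alteration is measured after compound treatment. Inhibition is expressed relative to vehicle-only controls.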

[15] = NCI Yeast Anticancer Drug Screen. Data for the mlh1 rad18 strain (AID 175); conditions: S. cerevisiae mlh1 rad18 strain growth inhibition, stronger effect = higher value
In short: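 Read-out is yeast growth inhibition, calculated against vehicle-only controls. The compound was applied to a strain engineered with DNA damage repair alterations.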

[16] = NCI Yeast Anticancer Drug Screen. Data for the rad18 strain (AID 177); conditions: S. cerevisiae rad18 mutant growth inhibition, stronger effect = higher value
In short: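 Growth of the mutant yeast strain after compound exposure, normalised to vehicle-only cultures.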

[17] = at 5.0 µM (retest, dose inferred, filed as 0.5)
[18] = at 50.0 µM (retest, dose inferred, filed as 5.0)

Measured: growth inhibition

Cc1ccc2[nH]c3c(C)c4cc[n+](C)cc4c(C)c3c2c1
inactive: [1]; at 1.2 µM 25% | [1]; at 3.7 µM 14% | [1]; at 11.0 µM 34% | [2]; at 1.2 µM -6% | [2]; at 3.7 µM -12% | [2]; at 11.0 µM -10% | [2]; at 33.0 µM 6% | [3]; at 1.2 µM 35% | [3]; at 3.7 µM 21% | [3]; at 11.0 µM 31% | [3]; at 33.0 µM 49% | [4]; at 1.2 µM -18% | [4]; at 3.7 µM -15% | [4]; at 11.0 µM -23% | [4]; at 33.0 µM 47% | [5]; at 1.2 µM 12% | [5]; at 3.7 µM 16% | [5]; [17] 22% | [5]; at 11.0 µM 26% | [6]; at 1.2 µM -2% | [6]; at 3.7 µM 19% | [6]; [17] 15% | [6]; at 11.0 µM 8% | [6]; at 33.0 µM 55% | [7]; at 1.2 µM 16% | [7]; at 3.7 µM 6% | [7]; at 11.0 µM -8% | [7]; at 33.0 µM 41% | [8]; [17] 13% | [8]; [18] 8% | [9]; at 1.2 µM 42% | [9]; at 3.7 µM 37% | [9]; at 11.0 µM 36% | [9]; at 33.0 µM 63% | [10]; [17] 30% | [10]; [18] 37% | [10]; at 50.0 µM 62.3% | [11]; at 1.2 µM 10% | [11]; at 3.7 µM 24% | [11]; [17] 12% | [11]; at 11.0 µM 23% | [11]; at 33.0 µM 51% | [11]; at 50.0 µM 65.6% | [12]; at 1.2 µM 3% | [12]; at 3.7 µM -19% | [12]; at 11.0 µM -15% | [12]; at 33.0 µM 49% | [13]; at 1.2 µM 7% | [13]; at 3.7 µM 25% | [13]; at 11.0 µM 14% | [13]; at 33.0 µM 61% | [14]; at 1.2 µM 1% | [14]; at 3.7 µM -21% | [14]; at 11.0 µM 22% | [14]; at 33.0 µM 54% | [15]; [17] 14% | [15]; at 50.0 µM -26.9% | [16]; at 1.2 µM -11% | [16]; at 3.7 µM -1% | [16]; at 11.0 µM 1% | [16]; at 33.0 µM 37%
active: [1]; at 33.0 µM 89% | [1]; at 100.0 µM 97% | [2]; at 100.0 µM 79% | [3]; at 100.0 µM 88% | [4]; at 100.0 µM 94% | [5]; at 33.0 µM 83% | [5]; [18] 91% | [5]; at 50.0 µM 85.6% | [5]; at 100.0 µM 95% | [6]; [18] 71% | [6]; at 50.0 µM 79.8% | [6]; at 100.0 µM 94% | [7]; at 100.0 µM 90% | [8]; at 50.0 µM 85.7% | [9]; at 100.0 µM 95% | [11]; [18] 81% | [11]; at 100.0 µM 95% | [12]; at 100.0 µM 95% | [13]; at 100.0 µM 94% | [14]; at 100.0 µM 93% | [15]; [18] 72% | [16]; at 100.0 µM 93%
